Data: the supplement of paper PMC10338343
± gives the standard deviation.

Assays:
[1] = tested on: MILI (PIWIL2) piRISC loaded with L1MC piRNA (26 nt); assay: pre-steady-state target cleavage rate (min^-1); guide: L1MC piRNA 5'p-UAACUAAAUACUAUGCAAGCUGUAGG; higher = faster piRNA-guided slicing of the target;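 further: 1 nM active piRISC with 0.1 nM target library at 33 °C single turnover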
Outline: (§1)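 A transcribed, DNA-blocked target RNA library […] was incubated at 33 °C for 0–8 or 0–960 min with 1 nM active affinity-purified piRISC carrying one synthetic guide, in HEPES–potassium acetate buffer with or without 500 nM GTSF1 partner protein. Uncleaved targets were then sequenced and normalised to depth and to weakly complementary targets. Data from three trials were pooled, with k3 capped at 0.0001 min^-1, and a burst-and-steady-state fit yielded the pre-steady-state cleavage rate.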

[2] = tested on: EfPiwi piRISC loaded with L1MC piRNA (26 nt); assay: pre-steady-state target cleavage rate (min^-1); auxiliary factor: 500 nM Ephydatia muelleri Gtsf1; guide: L1MC piRNA 5'p-UAACUAAAUACUAUGCAAGCUGUAGG; MIWI and MILI are mouse PIWI proteins and EfPiwi is from a freshwater sponge; tags in brackets are library labels; higher = faster piRNA-guided slicing of the target
Outline: as §1

[3] = auxiliary factor: 500 nM mouse GTSF1
[4] = auxiliary factor: none (no GTSF1)

Sequence | pre-steady-state target cleavage rate [1, 3] | pre-steady-state target cleavage rate [1, 4] | pre-steady-state target cleavage rate [2]
UCCUCCUACAGCUAGCAUAGUAUUAAGUUA | 0.205 ± 0.019 | 0.0038 ± 0.0018 | 0.00633 ± 0.0029
UCCUGCUACAGCUUGGAAAGUAUUUAGUUA | 0.138 ± 0.012 | 0.00897 ± 0.0022 | 0.0208 ± 0.0042
UCCUGGAACAGCUUCGCAUAGUAUUUAGUUA | 0.237 ± 0.016 | 0.00647 ± 0.0022 | 0.0367 ± 0.008
UCCUGGAUCAGCUUGCAUAGUAUUUGGUUA | 0.245 ± 0.018 | 0.0139 ± 0.003 | 0.00498 ± 0.002
UCCUGGUACAGCUUGCAUAGUAUUUUAGUUA | 0.183 ± 0.021 | 0.0144 ± 0.0062 | 0.00849 ± 0.0042
UCCUGGUACAGCUUGCAUAGUAUUAAGUUA | 0.252 ± 0.041 | 0.00423 ± 0.0038 | 0.00521 ± 0.0021
UCCUGGAUCAGCUGGCAUAGUAUUUAGUUA | 0.253 ± 0.023 | 0.00736 ± 0.0024 | 0.0104 ± 0.0026
UCCUGCUACAGCCUGCAUAGUAUUUAGUUA | 0.279 ± 0.025 | 0.00704 ± 0.0031 | 0.01 ± 0.0029
UCCUCCUACAGCUAGCAUAGUUUUUAGUUA | 0.0658 ± 0.011 | 0.00299 ± 0.0026 | 0.00442 ± 0.0017
UCCUGCUUCAGCUUGCAUAGUAUAUAGUUA | 0.277 ± 0.025 | 0.00438 ± 0.002 | 0.00887 ± 0.0035
UCCUCCUACAGCAUGCAUAGUAUUUACUUA | 0.16 ± 0.022 | 0.00307 ± 0.0026 | 0.00211 ± 0.0017
UCCUGGAUUAGCUUGCAUAGUAUUUAGUUA | 0.232 ± 0.016 | 0.00961 ± 0.0024 | 0.0447 ± 0.011
UCCUGGAUGAGCUUGCAUAGUAUUUGAGUUA | 0.307 ± 0.051 | 0.00461 ± 0.0029 | 0.00491 ± 0.0024
UCCUGGAUCUGCUUGCAUACUAUUUAGUUA | 0.055 ± 0.0088 | 0.0043 ± 0.0023 | 0.00859 ± 0.0023
UCCUGGAACAGCUUGACAUAGUAUUUAGUUA | 0.213 ± 0.016 | 0.00586 ± 0.0022 | 0.013 ± 0.004
UCCUGGAUGUGCAUGCAUAGUAUUUAGUUA | 0.116 ± 0.011 | 0.0095 ± 0.0025 | 0.00855 ± 0.0029
UCCUCCUACAGCUAGCAUUGUAUUUAGUUA | 0.184 ± 0.013 | 0.00496 ± 0.0019 | 0.0127 ± 0.0042
UCCUGGAUGUGCUUGCAUAGUAUUUAGUA | 0.111 ± 0.019 | 0.00483 ± 0.0024 | 0.00405 ± 0.002
UCCUGGAUCUAGCUUGCAUAGUAUUUAGUUA | 0.193 ± 0.021 | 0.00722 ± 0.0025 | 0.0755 ± 0.019
UCCUCGUACACCUUGCAUAGUAUUUAGUUA | 0.239 ± 0.022 | 0.00634 ± 0.0021 | 0.1 ± 0.029
UCCUGGUACAGCAUGCUUAGUAUUUAGUUA | 0.208 ± 0.025 | 0.0118 ± 0.0026 | 0.00778 ± 0.0028
UCCUGCUACUGCUUGCAUAGUUUUUAGUUA | 0.0524 ± 0.011 | 0.00424 ± 0.0018 | 0.00399 ± 0.0017
UCCUGGAUGUGCUUGCAUAGUACUUAGUUA | 0.105 ± 0.022 | 0.00413 ± 0.0024 | 0.00522 ± 0.0031
